Assay [1] can be described thus: qHTS assay to identify small molecule antagonists of the sonic hedgehog signaling (Shh) pathway (AID 1259369; calls by dose curve; further: nearly all actives have a fitted effect of over 45% in size; further: potency means the concentration at half of the fitted maximal effect). The method in brief:
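3T3Gli1-Luc, conditioned-medium-stimulated, 24hr cpd, 37C/5% CO2; Gli1-driven firefly Luc luminescence after 30min RT with luciferase reagent. Cells plated 4hr before cpd.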

The target of assay [2] is Estrogen receptor beta (Homo sapiens) (UniProt Q92731). The experiment in a line: qHTS assay to identify small molecule agonists of the estrogen receptor beta (ER-beta) signaling pathway (AID 1259377; active means well fitted activation curve with a large enough effect in the signal ratio in the repeat runs, not every such curve was filed as active; the % refers to the signal ratio). In outline: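 In HEK293T cells bearing a UAS-beta-lactamase reporter under ER-beta control, DMSO-delivered compounds were incubated for 16 hr at 37C. Activity was detected as fluorescence 2 hours after LiveBLAzer B/G FRET substrate addition.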
Estrogen receptor beta (Homo sapiens), sequence (Q92731 whole entry, looked up): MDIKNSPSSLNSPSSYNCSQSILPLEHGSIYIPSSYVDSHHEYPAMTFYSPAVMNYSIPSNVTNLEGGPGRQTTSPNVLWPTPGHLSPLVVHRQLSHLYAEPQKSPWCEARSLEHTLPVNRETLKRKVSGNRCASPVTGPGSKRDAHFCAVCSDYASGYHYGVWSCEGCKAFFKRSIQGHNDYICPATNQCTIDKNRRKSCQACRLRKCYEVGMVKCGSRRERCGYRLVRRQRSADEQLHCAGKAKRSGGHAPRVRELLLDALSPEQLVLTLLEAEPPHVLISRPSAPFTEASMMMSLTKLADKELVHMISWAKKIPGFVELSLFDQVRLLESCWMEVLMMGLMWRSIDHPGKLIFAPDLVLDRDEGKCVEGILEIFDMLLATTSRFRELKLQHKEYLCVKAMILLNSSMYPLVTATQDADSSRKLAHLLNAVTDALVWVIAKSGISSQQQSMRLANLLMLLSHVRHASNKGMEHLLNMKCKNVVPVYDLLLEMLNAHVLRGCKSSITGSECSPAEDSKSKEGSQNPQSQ

Assay [3] in a line: qHTS assay to identify small molecule agonists of the androgen receptor (AR) signaling pathway in the presence of an antagonist - cell viability counter screen (AID 1259379).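 Further: MDA-kb2 human breast cancer cells carrying an MMTV luciferase reporter; series mostly up to about 92 µM; nearly all actives have a fitted effect of over 25% in size.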 The method in brief: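 Cells: MDA-kb2 (MMTV-luc, AR and GR elements), 3,000/well, 5 hr settle. Added: nilutamide 3.0uM final, then compounds (15 conc.). Incubation: 16 hr, 37C, no CO2. Read-out: CellTiter-Fluor, 1 hr, fluorescence.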

Assay [4] in a line: qHTS assay to identify small molecule antagonists of the estrogen receptor beta (ER-beta) signaling pathway - cell viability counter screen (AID 1259382).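 Further: HEK293T cells carrying ER-beta-UAS-bla reporter stimulated with estradiol; series mostly up to about 92 µM; nearly all actives have a fitted effect of over 55% in size.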 The method in brief: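 Cells: ER-beta-UAS-bla HEK293T, 2,000/well, 2% CS-FBS, 6 hr settle. Cpd + E2 (1nM final), 16 hr, 37C/5% CO2. Bla FRET substrate 2 hr RT, then CellTiter-Glo 30 min RT, luminescence.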
Assay [5] has as its target Estrogen receptor (Homo sapiens) (UniProt P03372). The experiment in a line: qHTS assay to identify small molecule agonists of the estrogen receptor alpha (ER-alpha) signaling pathway in the presence of an antagonist (AID 1259383; calls by dose curve; further: top concentration of the series differs between compounds; nearly all actives have a fitted effect of over 15% in size). In outline: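 VM7Luc4E2, endog. ER-alpha + 4×ERE-luc; charcoal-stripped FBS, phenol red-free, 5 d; 24hr plating; +10.0nM ICI-182,780 (final); cpds 15 conc, 22hr, 37C/5% CO2; ONE-Glo luminescence.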

Assay [6] can be described thus: qHTS assay to identify small molecule agonists or antagonists of the thyroid stimulating hormone receptor (TSHR) signaling pathway - wild type cell line counter screen (AID 1259384; calls by dose curve). The method in brief: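 Counter screen in untransfected Hek293: compounds (15-point titration, triplicate) plus phosphodiesterase inhibitor Ro20-1724 added after 18 h plating; 30 min RT. Intracellular cAMP via competitive d2/cryptate immunoassay, 1 h incubation.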

Assay [7] has as its target Thyrotropin receptor (Homo sapiens) (UniProt P16473). The experiment in a line: qHTS assay to identify small molecule antagonists of the thyroid stimulating hormone receptor (TSHR) signaling pathway (AID 1259385; calls by dose curve; further: nearly all actives have a fitted effect of over 20% in size). The method in brief: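 Antagonist mode: compound-treated TSHR-expressing HEK293 cells were stimulated with 1.5 ng/mL TSH (final) in presence of Ro20-1724 for 30 min at RT. HTRF cAMP detection after 1 h; each compound tested at 15 concentrations, triplicate.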

The target in assay [8] is Progesterone receptor (Homo sapiens) (UniProt P06401). As to the kind of experiment: qHTS assay to identify small molecule agonists of the progesterone receptor (PR) signaling pathway (AID 1346784; calls by dose curve; further: nearly all actives have a fitted effect of over 30% in size). The method in brief:
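Using charcoal-stripped serum (2%) to limit endogenous steroids, PR-UAS-bla HEK 293T cells received compounds for 16 hr at 37C after 6 hr plating; beta-lactamase FRET fluorescence was recorded following 2 hr substrate loading at room temperature.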

Assay [9] in a line: qHTS assay to identify small molecule antagonists of the TGF-beta/Smad signaling pathway - cell viability counter screen (AID 1346824). Further: nearly all actives have a fitted effect of over 50% in size. In outline:
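Cytotoxicity counter-screen run in the same wells as the beta-lactamase Smad reporter read: CellTiter-Glo luminescence after 30 min at room temperature. HEK 293T SBE-bla cells had 5 hr compound exposure at 37 C with TGF-beta1 (0.25 ng/mL stock).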

The nature of assay [10]: qHTS assay to identify small molecule agonists of the TGF-beta/Smad signaling pathway - cell viability counter screen (AID 1346829). Further: top concentration of the series differs between compounds; nearly all actives have a fitted effect of over 45% in size. The method in brief:
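Here the cytotoxicity of library compounds is measured in SBE-bla HEK 293T cells treated for 5 hr, using CellTiter-Glo added to wells already read for the beta-lactamase reporter.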

Assay [11] addresses Thyrotropin-releasing hormone receptor (Homo sapiens) (UniProt P34981). The experiment in a line: qHTS assay to identify small molecule antagonists of the thyrotropin-releasing hormone receptor (TRHR) signaling pathway (AID 1346877; active means well fitted inhibition curve with a large enough effect in the repeat runs, not every such curve was filed as active; further: series mostly up to about 51 µM). The method in brief: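 Intracellular calcium fluorescence, read kinetically every second over 3 min, reports TRH-evoked signalling in HEK293 cells carrying TRHR. Test compounds were added 5 min ahead of a 1 nM TRH challenge.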

For assay [12] the target is unchanged. As to the kind of experiment: qHTS assay to identify small molecule agonists of the thyrotropin-releasing hormone receptor (TRHR) signaling pathway (AID 1346891; calls by dose curve;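 further: HEK293 cells expressing TRHR with calcium dye readout; series mostly up to about 58 µM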). The method in brief:
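In 1536-format, 1500 TRHR-Hek293 cells per well grew 18 h, took up calcium dye for 2 h at 37 °C, received compound, and were read kinetically; 15-point titrations, triplicates.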

Assay [13] concerns the target Estrogen receptor beta (Homo sapiens) (UniProt Q92731). As to the kind of experiment: qHTS assay to identify small molecule antagonists of the estrogen receptor beta (ER-beta) signaling pathway (AID 1259378; active means well fitted inhibition curve with a large enough effect in the signal ratio in the repeat runs, not every such curve was filed as active; the % refers to the signal ratio). In outline: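 Antagonist mode: compounds added to beta-lactamase reporter HEK293T ER-beta-UAS cells stimulated with E2 (1nM final), 16 hr at 37C. LiveBLAzer B/G FRET substrate, 2 hours room temperature, fluorescence read-out.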

Assay [14] can be described thus: qHTS assay to identify small molecule agonists of the estrogen receptor beta (ER-beta) signaling pathway - cell viability counter screen (AID 1259380). Further: nearly all actives have a fitted effect of over 30% in size. Further: potency means the concentration at half of the fitted maximal effect. In outline:
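HEK293T ER-beta-UAS-bla; 2% CS-FBS; 6 hr pre-plate, 16 hr cpd at 37C/5% CO2; LiveBLAzer read first, then CellTiter-Glo 30 min RT, luminescence.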

Assay [15] in a line: qHTS assay to identify small molecule agonists of the estrogen receptor alpha (ER-alpha) signaling pathway in the presence of an antagonist - cell viability counter screen (AID 1259386).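 Further: series mostly up to about 92 µM; cells exposed to compounds for 22 h at 37 °C before the viability read; nearly all actives have a fitted effect of over 30% in size.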 The method in brief:
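VM7Luc4E2, stripped-serum pre-culture 5 d; 24hr plating; +ICI-182,780 10.0nM final; cpds 15 conc, 22hr, 37C/5% CO2; CellTiter-Fluor added at 21hr, fluorescence 1hr later.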

Assay [16] addresses Progesterone receptor (Homo sapiens) (UniProt P06401). The experiment in a line: qHTS assay to identify small molecule antagonists of the progesterone receptor (PR) signaling pathway (AID 1346795; active means well fitted inhibition curve with a large enough effect in the signal ratio in the repeat runs, not every such curve was filed as active; the % refers to the signal ratio). In outline:
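Inhibition of R5020-induced (1 nM final) beta-lactamase reporter signal in PR-UAS-bla HEK293T cells was scored by FRET fluorescence after overnight (16 hr) compound treatment.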

Assay [17] in a line: qHTS assay to identify small molecule antagonists of the progesterone receptor (PR) signaling pathway - cell viability counter screen (AID 1346798). Further: series mostly up to about 92 µM; nearly all actives have a fitted effect of over 50% in size. In outline:
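ATP content as viability readout: CellTiter-Glo luminescence, 30 min room temperature, in PR-UAS-bla HEK293T cells after 16 hr compound/R5020 treatment at 37C and 5% CO2.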

A short description of assay [18]: qHTS assay to identify small molecule agonists of the progesterone receptor (PR) signaling pathway - cell viability counter screen (AID 1346799; calls by dose curve; further: nearly all actives have a fitted effect of over 45% in size). In outline: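 Cytotoxicity in PR-bla HEK293T cells: 16 h compound, 37C; CellTiter-Glo added post-FRET read; luminescence after 30 min RT.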
The nature of assay [19]: qHTS assay to identify small molecule agonists of the TGF-beta/Smad signaling pathway (AID 1346859; active means well fitted activation curve with a large enough effect in the signal ratio in the repeat runs, not every such curve was filed as active; the % refers to the signal ratio; further: series mostly up to about 77 µM). In outline:
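Stable Smad binding element-beta-lactamase HEK 293T cells; 5 hr compound exposure at 37 C under 5% CO2; 2 hr room-temperature substrate step; fluorescence excited at 405 nm, collected at 460 nm and 530 nm.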

In assay [20] the target is Androgen receptor (Homo sapiens) (UniProt P10275). The experiment in a line: qHTS assay to identify small molecule agonists of the androgen receptor (AR) signaling pathway in the presence of an antagonist (AID 1259381; calls by dose curve; further: nearly all actives have a fitted effect of over 15% in size; further: potency means the concentration at half of the fitted maximal effect). The method in brief: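 MDA-kb2 cells, 3,000/well, rested 5hr at 37C/0% CO2 → nilutamide 3.0uM final or buffer → compounds, 15 conc. → 16hr at 37C → ONE-Glo, 30min RT → luminescence.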
Androgen receptor (Homo sapiens), sequence (P10275 whole entry, looked up): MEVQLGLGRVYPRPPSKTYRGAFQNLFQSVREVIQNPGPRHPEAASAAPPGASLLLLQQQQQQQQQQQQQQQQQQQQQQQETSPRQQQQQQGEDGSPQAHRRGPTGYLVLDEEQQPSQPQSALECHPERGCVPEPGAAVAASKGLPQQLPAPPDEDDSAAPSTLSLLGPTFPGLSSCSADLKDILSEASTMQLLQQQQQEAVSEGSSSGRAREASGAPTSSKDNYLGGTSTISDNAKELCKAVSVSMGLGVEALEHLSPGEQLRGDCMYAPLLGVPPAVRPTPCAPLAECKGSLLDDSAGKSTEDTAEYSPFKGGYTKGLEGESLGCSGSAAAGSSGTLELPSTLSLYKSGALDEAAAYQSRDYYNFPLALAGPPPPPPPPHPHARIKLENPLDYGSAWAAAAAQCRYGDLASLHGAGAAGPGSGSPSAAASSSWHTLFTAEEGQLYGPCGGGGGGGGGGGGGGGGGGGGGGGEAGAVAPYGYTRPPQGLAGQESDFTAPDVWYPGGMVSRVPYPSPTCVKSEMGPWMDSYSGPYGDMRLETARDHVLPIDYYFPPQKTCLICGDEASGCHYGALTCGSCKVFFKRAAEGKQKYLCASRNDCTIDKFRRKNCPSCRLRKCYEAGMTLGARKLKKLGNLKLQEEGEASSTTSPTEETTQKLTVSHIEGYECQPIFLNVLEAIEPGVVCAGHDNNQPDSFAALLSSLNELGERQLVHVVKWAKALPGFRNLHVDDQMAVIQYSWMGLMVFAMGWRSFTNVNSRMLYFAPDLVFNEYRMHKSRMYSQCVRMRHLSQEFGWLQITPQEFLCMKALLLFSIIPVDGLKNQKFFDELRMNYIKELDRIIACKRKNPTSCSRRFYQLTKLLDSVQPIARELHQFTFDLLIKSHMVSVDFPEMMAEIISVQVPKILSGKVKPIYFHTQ

Values without a mark were called inactive. Records with an inconclusive call do not appear. Activity calls are given as the source filed them. Unless noted, the call rests on the fitted dose curve; in most records, active means well fitted curve in the direction sought with a large enough effect in the repeat runs; inconclusive means weak or mixed curves; inactive means no such curve, though single readings can be large; an effect the other way counts as inactive or inconclusive.

The values below come from PubChem BioAssay (Tox21).

Progesterone receptor (Homo sapiens), sequence (P06401 whole entry, looked up): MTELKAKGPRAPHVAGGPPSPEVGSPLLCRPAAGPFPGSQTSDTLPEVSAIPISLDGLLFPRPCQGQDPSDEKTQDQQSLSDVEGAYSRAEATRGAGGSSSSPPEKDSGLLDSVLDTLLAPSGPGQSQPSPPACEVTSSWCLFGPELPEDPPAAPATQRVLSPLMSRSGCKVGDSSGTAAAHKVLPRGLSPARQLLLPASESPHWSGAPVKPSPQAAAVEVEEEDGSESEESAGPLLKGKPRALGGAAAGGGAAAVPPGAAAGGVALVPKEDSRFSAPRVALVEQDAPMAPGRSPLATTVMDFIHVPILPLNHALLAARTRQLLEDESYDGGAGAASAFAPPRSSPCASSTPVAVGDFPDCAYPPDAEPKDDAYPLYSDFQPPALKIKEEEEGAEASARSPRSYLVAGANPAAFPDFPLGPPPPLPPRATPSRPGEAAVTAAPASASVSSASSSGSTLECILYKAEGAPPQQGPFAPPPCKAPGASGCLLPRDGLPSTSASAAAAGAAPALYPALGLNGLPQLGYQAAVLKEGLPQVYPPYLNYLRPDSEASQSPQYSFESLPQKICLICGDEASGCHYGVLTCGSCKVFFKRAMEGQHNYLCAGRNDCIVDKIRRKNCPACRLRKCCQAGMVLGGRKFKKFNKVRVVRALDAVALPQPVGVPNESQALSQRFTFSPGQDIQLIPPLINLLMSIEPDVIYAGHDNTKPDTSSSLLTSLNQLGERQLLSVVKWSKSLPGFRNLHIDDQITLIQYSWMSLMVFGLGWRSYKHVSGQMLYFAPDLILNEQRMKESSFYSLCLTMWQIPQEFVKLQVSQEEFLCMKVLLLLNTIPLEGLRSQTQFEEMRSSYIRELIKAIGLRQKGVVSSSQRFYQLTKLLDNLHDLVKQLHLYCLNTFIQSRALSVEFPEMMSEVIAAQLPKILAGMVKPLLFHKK
Thyrotropin-releasing hormone receptor (Homo sapiens), sequence (P34981 whole entry, looked up): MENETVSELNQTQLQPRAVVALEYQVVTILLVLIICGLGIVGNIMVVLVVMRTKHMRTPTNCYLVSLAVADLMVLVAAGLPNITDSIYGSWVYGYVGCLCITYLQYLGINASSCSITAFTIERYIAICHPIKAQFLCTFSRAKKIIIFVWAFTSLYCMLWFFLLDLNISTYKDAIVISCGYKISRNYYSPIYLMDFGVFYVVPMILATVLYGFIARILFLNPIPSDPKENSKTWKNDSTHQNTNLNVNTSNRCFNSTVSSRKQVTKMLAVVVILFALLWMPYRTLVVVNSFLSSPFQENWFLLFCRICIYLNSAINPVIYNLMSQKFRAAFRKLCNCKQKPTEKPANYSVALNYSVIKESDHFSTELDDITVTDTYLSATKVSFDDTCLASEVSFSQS
Estrogen receptor (Homo sapiens), sequence (P03372 whole entry, looked up): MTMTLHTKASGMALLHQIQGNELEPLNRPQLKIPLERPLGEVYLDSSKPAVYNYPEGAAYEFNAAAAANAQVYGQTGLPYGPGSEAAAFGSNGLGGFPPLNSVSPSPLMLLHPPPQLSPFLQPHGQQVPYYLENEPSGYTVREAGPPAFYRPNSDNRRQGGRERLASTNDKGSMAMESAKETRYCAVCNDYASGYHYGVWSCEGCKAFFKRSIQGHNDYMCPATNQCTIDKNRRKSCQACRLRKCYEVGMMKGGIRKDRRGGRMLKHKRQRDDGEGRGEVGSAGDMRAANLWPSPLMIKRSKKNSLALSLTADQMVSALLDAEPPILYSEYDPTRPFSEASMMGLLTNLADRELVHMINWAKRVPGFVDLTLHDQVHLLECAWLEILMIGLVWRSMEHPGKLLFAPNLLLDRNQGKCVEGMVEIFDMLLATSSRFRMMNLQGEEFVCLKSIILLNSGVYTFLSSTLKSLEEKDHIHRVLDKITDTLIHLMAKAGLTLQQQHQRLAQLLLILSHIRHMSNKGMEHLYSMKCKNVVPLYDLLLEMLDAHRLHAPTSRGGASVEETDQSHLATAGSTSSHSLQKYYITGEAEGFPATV
Thyrotropin receptor (Homo sapiens), sequence (P16473 whole entry, looked up): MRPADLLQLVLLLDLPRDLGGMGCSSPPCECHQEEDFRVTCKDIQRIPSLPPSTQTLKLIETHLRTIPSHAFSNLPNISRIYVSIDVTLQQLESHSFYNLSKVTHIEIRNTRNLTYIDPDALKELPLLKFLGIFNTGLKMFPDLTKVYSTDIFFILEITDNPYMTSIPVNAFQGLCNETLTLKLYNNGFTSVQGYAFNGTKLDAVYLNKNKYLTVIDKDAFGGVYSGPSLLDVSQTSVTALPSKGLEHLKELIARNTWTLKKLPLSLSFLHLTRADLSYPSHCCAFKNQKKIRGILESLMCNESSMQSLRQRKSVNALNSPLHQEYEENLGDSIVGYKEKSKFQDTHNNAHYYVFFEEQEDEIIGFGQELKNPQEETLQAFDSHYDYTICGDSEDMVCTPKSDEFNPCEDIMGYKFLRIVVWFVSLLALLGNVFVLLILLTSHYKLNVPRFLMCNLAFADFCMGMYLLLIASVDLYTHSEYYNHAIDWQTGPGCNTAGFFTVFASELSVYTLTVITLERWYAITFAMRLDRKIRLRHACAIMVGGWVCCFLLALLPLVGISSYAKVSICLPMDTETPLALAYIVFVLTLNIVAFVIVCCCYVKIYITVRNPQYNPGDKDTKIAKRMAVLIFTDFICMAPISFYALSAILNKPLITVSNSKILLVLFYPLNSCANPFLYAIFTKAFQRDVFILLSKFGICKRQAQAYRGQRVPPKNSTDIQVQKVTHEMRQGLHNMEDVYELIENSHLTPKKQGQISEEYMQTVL

On to `CC(C)c1nnc2ccc(-c3ocnc3-c3cc(F)ccc3F)cn12`, for which the Potency in assay [1] is 1.09 µM (active). Moreover, the Potency result in [2], in assay [3], in [4], in [5], in assay [7] and in assay [8] was “inactive” throughout. Also, in assay [12], the Potency result was “inactive”. For the same molecule, the molecule was classed as inactive in assay [6], in assay [9], in assay [10] and in assay [11].

Take `CN1CCCN=C1/C=C/c1cccs1`: the Potency entry in assay [1], in assay [13], in assay [3], in assay [14], in [4] and in [5] was “inactive” in each case. The Potency entry in assay [7], in [15], in [8], in assay [16], in assay [17] and in assay [18] was “inactive” in each case. The call in assay [9], in assay [10] and in assay [19] was inactive.

For `O=C(O)c1ccc(CO)o1`, the Potency entry in assay [1], in assay [13], in [3], in assay [14], in assay [4] and in assay [7] was “inactive” throughout. Also, the Potency entry in [15], in [8], in assay [16], in assay [17], in assay [18] and in [12] was “inactive” in each case. Also, the molecule was called inactive in [6], in [9], in assay [10], in assay [19] and in assay [11].

With `CCCCCC=CCC=CCCCCCCCC(=O)OCC`, the Potency result in [1], in [13], in assay [3], in assay [4], in [5] and in assay [7] was “inactive” in each case. Moreover, the Potency entry in [15], in assay [16], in assay [17] and in [18] was “inactive” throughout. In addition, in assay [14], the Potency was 29.8 µM (active). In addition, the outcome in assay [9], in assay [10], in assay [19] and in [11] was inactive.

`CC(=O)OCC(=O)[C@H]1CC[C@H]2[C@@H]3CCC4=CC(=O)CC[C@]4(C)[C@H]3CC[C@]12C`: the Potency was 11.9 µM (active) in assay [1] and 3.76 µM (active) in assay [20]. For the same molecule, the Potency entry in [2], in assay [3], in [4], in assay [5], in [15] and in [16] was “inactive” in each case. Also, the Potency entry in [17] and in assay [12] was “inactive” each time. Further, the result in assay [6], in assay [9], in assay [10], in assay [19] and in assay [11] was inactive.

Regarding `CCn1nc(C)c2c1C(=O)NCC(c1ccc(O)cc1)=N2`, the Potency in assay [1] was 0.0122 µM (active). Further, the Potency result in assay [13], in assay [3], in assay [14], in [4], in assay [15] and in [8] was “inactive” throughout. Further, the Potency entry in assay [16] and in assay [17] was “inactive” in each case. In addition, the outcome in [6], in [9], in assay [10] and in assay [19] was inactive.

For the molecule `CCCOC(=O)c1ccc(C(=O)OCCC)nc1`, the Potency entry in assay [1], in assay [13], in assay [3], in [14], in [20] and in [4] was “inactive” throughout. The Potency entry in assay [5], in [7], in [15], in assay [17], in [18] and in [12] was “inactive” in each case. The outcome in assay [9], in assay [10] and in assay [11] was inactive.
